Source: PubChem
An excerpt weighted towards active compounds, which were near 1.8% of everything screened.
HEK293 tox – cytotoxic in the GLP-1 receptor inverse agonist counter-screen; HEK293 cAMP-luciferase reporter cells, luminescence, 24 h; Potency, µM (doses to about 38.3 µM), for the others: top-dose activity change, negative = inhibition, actives largely listed as inhibitors; 410,000 tested, 0.13% active;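 also: loss of luciferase light is scored as toxicity; potency is read from the fitted curve at half-maximal effect; % is scaled to controls: 0 for no effect and ±100 for the full control effect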
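To flag toxic compounds, the library was rerun on cells for 24 hr at 37 deg C and 5% CO2. Viability-linked luminescence was captured 12 min after adding luciferase detection reagent.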
GLP-1R inv ag – inverse agonists of human GLP-1 receptor; P43220; HEK293 GLP-1R CRE-luciferase, luminescence, 24 h; GLP-1R form is constitutively active; Potency, µM (top dose mostly 38.3 µM), for the others: top-dose activity change, negative = inhibition, actives largely listed as inhibitors; 410,000 tested, 1.6% active; also: potency is read from the fitted curve at half-maximal effect; % is scaled to controls: 0 for no effect and ±100 for the full control effect; nearly all actives have a fitted effect of over 55% in size
Target sequence (P43220 whole entry, looked up): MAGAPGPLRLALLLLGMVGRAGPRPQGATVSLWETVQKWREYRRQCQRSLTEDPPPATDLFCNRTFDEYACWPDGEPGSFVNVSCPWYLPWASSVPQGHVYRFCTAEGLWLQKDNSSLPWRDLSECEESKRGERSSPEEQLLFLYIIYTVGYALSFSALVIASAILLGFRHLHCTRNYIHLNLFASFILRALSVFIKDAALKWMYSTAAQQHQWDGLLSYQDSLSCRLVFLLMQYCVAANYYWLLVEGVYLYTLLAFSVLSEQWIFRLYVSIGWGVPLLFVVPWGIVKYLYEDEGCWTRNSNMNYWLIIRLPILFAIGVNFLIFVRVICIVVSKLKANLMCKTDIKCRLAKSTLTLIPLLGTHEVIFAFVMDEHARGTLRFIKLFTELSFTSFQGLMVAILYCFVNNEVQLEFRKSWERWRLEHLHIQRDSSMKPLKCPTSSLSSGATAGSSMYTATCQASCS
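HEK293 cells stably co-expressing constitutively active GLP-1R and a cAMP-responsive luciferase reporter were seeded in DMEM with 10% Nu serum, given compounds after 12 h, and incubated 24 h at 37 deg C. Luminescence was then read.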
TRPML1 blocker – inhibitors of human TRPML1 channel; activity change, negative = inhibition, % (no concentration beside the values); TRPML1-inducible cells, Ca2+ dye fluorescence, FDSS; stronger effect = lower value; inhibition of EC80 agonist-evoked calcium signal; 390,000 tested, 0.02% active; Q9GZU1; AID 624415; in the data active = activity change below about -50%; inconclusive = between about -30% and that limit;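 also: stimulus is agonist 54-4 at its EC80 concentration; % is scaled to controls: 0 for no effect and ±100 for the full control effect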
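Tet-induced TRPML1-DL cells loaded with Ca8 no-wash calcium dye were read kinetically on FDSS. Compound addition was followed by EC80 agonist 54-4 (4 uM final); inhibition was read over 110 s.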
GLP-1R agonist – GLP-1 receptor (human) agonism; 380,000 tested, 0.007% active; AID 624172; HEK293 GLP-1R CRE-luciferase, luminescence, 4-6 h; cells express a hypersensitive GLP-1R form; Potency, µM (titrated, usually from 45.6 µM), inactives show at the highest dose activation, most hits filed as activators; also: potency is read from the fitted curve at half-maximal effect; % of control where 0% means no effect
TRPML1 ag – human mucolipin-1 channel agonism; TRPML1-expressing cells, Ca2+ dye fluorescence, FDSS; activation, % (concentration not given with the values); 410,000 tested, 0.12% active; in the data active = activation above about 50%; inconclusive = mostly about 30% to 49%; also: 0% is about no effect
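Tetracycline-induced TRPML1-DL cells are seeded and incubated overnight before loading with a no-wash Ca2+ dye and quencher. Agonist activity is taken from the 110 s fluorescence read following compound pin-transfer on an FDSS, before EC80 54-4 challenge.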
Numbers without * were called inactive; ? = inconclusive; nt = not tested or not shown. Unless noted, calls follow the shape of the dose curve; as a rule, active = well fitted curve in the direction sought with a large enough effect; inconclusive = small, poorly fitted or top-dose-only effect, or another doubt; inactive = no such curve, though single readings can be large; an effect the other way counts as inactive or inconclusive.

SMILES	HEK293 tox	GLP-1R inv ag	TRPML1 blocker	GLP-1R agonist	TRPML1 ag
NC(=S)N=Nc1c(O)n(Cc2ccc(F)cc2)c2ccccc12	?	?	4	1%	1
O=C(Nc1ccc(Cl)cc1)NC1CCCCC1Cc1ccco1 (configuration not stated)	-30%	10µM*	-10	-13%	0
Cc1cccc(N2CCN(C(=S)c3ccc4c(c3)OCO4)CC2)c1	?	11µM*	-10	8%	2
Cc1nc2ccc(S(=O)(=O)N(CC(=O)Nc3ccc(F)cc3F)Cc3ccccc3)cc2s1	4%	-20%	19	nt	3
C=C1[C@H](C)CN(S(=O)(=O)C(C)(C)C)[C@H]1CCO	2%	1%	3	8%	0
CCc1ccc(C(C(=O)NCc2ccc(OC)cc2)N(CCOC)C(=O)Cc2cccs2)cc1 (configuration not stated)	?	10µM*	13	1%	4
Cc1ccc(OCCCn2c(C3CC(=O)N(c4cccc(Cl)c4)C3)nc3ccccc32)c(C)c1 (configuration not stated)	1%	?	39	nt	2
CC(C)(C)c1ccc(OCCNCc2ccccc2)cc1	?	?	-1	20%	-1
COC(=O)c1ccccc1NC(=O)Cn1cc(S(=O)(=O)Cc2ccccc2F)c2ccccc21	-7%	-2%	-24	nt	0
COc1ccc(C(=O)N/N=C/c2sc3ccccc3c2O)cc1	?	1.6µM*	8	-1%	7
Cc1c(C)n(Cc2ccccc2)c2ccc(C(=O)NCCCN3CCOCC3)cc12	-24%	1µM*	18	19%	-1
Cc1ccc(O)c(C(=O)c2cc(C#N)c(=O)n(-c3nccs3)c2)c1	-7%	?	-6	1%	63*
O=C(NCCc1cccs1)c1ccc(Cl)c(Cl)c1	2%	?	5	12%	3
COc1ccc(OC)c(S(=O)(=O)Nc2cc(OC)c(Cl)cc2OC)c1	7%	0%	-12	2%	2
COc1ccc(-c2nnc(SCC(=O)N(C)Cc3ccccc3)o2)cc1OC	-2%	5%	-4	nt	-1
CCCCNC(=O)C1CCC(Cn2c(=O)c3sccc3n(CC(=O)Nc3ccccc3)c2=O)CC1 (configuration not stated)	2%	4%	-12	nt	2
COc1ccc(CCNC(=O)C2CCC(C(C)(C)C)CC2)cc1OC (configuration not stated)	-14%	10µM*	21	12%	0
COc1ccc(OC)c(/C=C2\Cc3ccccc3C2=O)c1	nt	nt	nt	nt	0
CCC(=O)Oc1c(S(=O)(=O)c2ccc(C)cc2)c(C)nn1C(C)(C)C	?	?	5	-10%	0
O=C(NCCO)c1ccc(Oc2ccc(C(F)(F)F)cc2[N+](=O)[O-])cc1	12%	10%	36	1%	3
CCN1C(=O)[C@H]2[C@@H](c3ccc(-c4ccc(F)cc4)cc3)N3CCCC[C@@]3(C(=O)OC)[C@H]2C1=O	8%	5.6µM*	29	-6%	0
c1ccc(CN2CCC(Nc3nc(-c4cccs4)nc4ccccc34)CC2)cc1	?	7.1µM*	7	-4%	0
CCN1C(=O)[C@H]2[C@@H](c3ccc(C(F)(F)F)cc3)N[C@]3(CCCN(Cc4ccc(Cl)cc4)C3=O)[C@H]2C1=O	5%	10µM*	9	-5%	0
O=C(Cc1ccc(OCCC2CCCCC2)cc1)NO	nt	nt	nt	nt	0
COc1ccc(-n2cc(-c3ccccc3)c3c(N4CCOCC4)ncnc32)cc1	-15%	3.5µM*	11	8%	0
Cc1ccc(NC(=O)C2(c3ccc([N+](=O)[O-])cc3)CCCC2)cc1	-25%	10µM*	-3	-2%	1
CN(C(=S)Nc1ccc(SC(F)F)cc1)C(c1ccccc1)c1ccccc1	-20%	?	19	-1%	1
Cc1ccc2sc(N(CCCN(C)C)C(=O)c3ccc(S(=O)(=O)N4CCOCC4)cc3)nc2c1C	-15%	10µM*	-3	-6%	1
Nc1ccc(NC(=O)c2cc(Cl)ccc2O)c(Cl)c1	nt	nt	nt	nt	-1
